# Experimental data taken from PubChem BioAssay AID1565 (Sanford-Burnham Center for Chemical Genomics, 2009).
# Among all 290,000 compounds or so, about 3,200 (1.1%) were called active. This excerpt belongs to a sample that is enriched for actives. Unmarked numbers belong to inactive results. Rule as the data show it: active = inhibition above about 60%; inactive = the rest.
# Target: Phosphoethanolamine/phosphocholine phosphatase (Homo sapiens) (UniProt Q8TCT1)
# Assay: PubChem AID 1565
# Settings: recombinant PHOSPHO1, absorbance phosphatase assay; at 13.3 µM; stronger effect = higher value
# Chain of Phosphoethanolamine/phosphocholine phosphatase (Homo sapiens) (Q8TCT1 whole entry, looked up): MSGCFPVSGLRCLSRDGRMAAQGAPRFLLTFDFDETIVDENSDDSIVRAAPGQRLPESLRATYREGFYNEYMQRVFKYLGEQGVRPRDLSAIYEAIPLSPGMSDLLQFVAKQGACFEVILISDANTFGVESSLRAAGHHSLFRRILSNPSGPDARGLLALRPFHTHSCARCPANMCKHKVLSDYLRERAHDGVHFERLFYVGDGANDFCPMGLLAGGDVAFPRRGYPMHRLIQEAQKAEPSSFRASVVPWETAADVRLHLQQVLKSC
row,SMILES,inhibition
1,Fc1ccc(/C=N/n2c(COc3ccccc3)n[nH]c2=S)cc1,5.5%
2,N#CC(C#N)=CN=c1ccn(Cc2ccc(Cl)cc2Cl)cc1,34%
3,CCCCSc1nc2ccccc2[nH]1,11.7%
4,NS(=O)(=O)c1ccc(NC(=O)COC(=O)c2ccc(Cl)nc2)cc1,8.4%
5,CN(Cc1c(F)cccc1Cl)S(=O)(=O)c1cccs1,-15.8%
6,CC1(C)CCc2nc(SCc3ccccc3)c(C#N)cc2C1,15%
7,COC(=O)c1ccc(/C=C2/C(=O)Oc3ccccc32)cc1,32.5%
8,Cc1ccc(C(=O)Oc2coc(CSc3nnc(NC(=O)c4cccs4)s3)cc2=O)cc1C,-10.5%
9,COc1ccc(CCNC(=O)C(=O)NCC2OCCN2S(=O)(=O)c2cccs2)cc1OC (configuration not stated),4.5%
10,COC(=O)c1ccc(COc2ccc(C#N)cc2)o1,44.1%
11,CC1CCN(C(=O)/C(=C\c2ccccc2F)NC(=O)c2ccccc2)CC1,18.7%
12,Cc1c2cnn(CC(=O)NCc3ccccn3)c(=O)c2c(C)n1Cc1ccc(Cl)cc1,-9%
13,O=C(CN1CCN(C(=O)C2CCCO2)CC1)Nc1c(Cl)cccc1Cl (configuration not stated),26.3%
14,COC(=O)c1ccccc1SC1CC(=O)N(c2cccc(C)c2)C1=O (configuration not stated),-11.7%
15,O=C(Nc1ccc(Cl)c(Cl)c1)N1CC=C(c2ccccc2)CC1,61.1% (active)
16,Oc1c(C(c2ccco2)N2CCC3(CC2)OCCO3)sc2ncnn12 (configuration not stated),95.9% (active)
17,Clc1c(OCCCn2ccnc2)ccc2ccccc12,13.9%
18,Cc1ccc(-c2csc3nnc(SCC(=O)NCc4ccco4)n23)cc1,17.6%
19,O=C(Cn1c(NCCO)nc2ccccc21)c1ccc(Cl)cc1Cl,23.3%
20,O=C(O)CSCC(=O)Nc1cccc(C(F)(F)F)c1,61.5% (active)
21,Cc1ccccc1Cn1c2ccccc2c2cnn(CC(=O)NCc3ccco3)c(=O)c21,60.8% (active)

row,SMILES,inhibition
1,COc1ccc(OCc2nnc3n2N=C(c2ccccc2)C(CC(=O)O)S3)cc1 (configuration not stated),-69.6%
2,COc1ccc(-c2nnc(SCc3cccnc3)o2)cc1,-4.4%
3,Cn1ccnc1SCC(=O)Nc1ccc2c(c1)OCCO2,19.8%
4,COc1cccc(NC(=O)CCNS(=O)(=O)c2ccc3c(c2)oc(=O)n3C)c1,59.6%
5,O=S1(=O)CCOC[C@H](CC2CCCCC2)N1Cc1ccc(F)cc1,4%
6,Cc1ccc(NC(=O)COC(=O)C2C3CC4OC(=O)C2C4C3)cc1Cl (configuration not stated),23.2%
7,Cc1cccc(NC(=O)c2nnn(-c3cccc(C(F)(F)F)c3)c2N)c1,11.4%
8,S=c1[nH]nc2c3c4c(sc3ncn12)CCCC4,106% (active)
9,COc1ccc(OCc2n[nH]c(=S)n2N)cc1,70.9% (active)
10,O=C(COc1ccc(Cl)cc1Cl)NCCCNC(=O)c1cnccn1,44.9%
11,COc1ccccc1NC(=O)CSc1nnc(C)n1CC1CCCO1 (configuration not stated),2.5%
12,COc1ccc(NC(=O)C2CCC(CNS(=O)(=O)c3csc(C(N)=O)c3)CC2)cc1OC (configuration not stated),48.8%
13,O=C1CCC(C(=O)N2CCC(O)(c3ccccc3)CC2)CN1CCc1ccccc1 (configuration not stated),51.4%
14,CC1CCN(C(=O)Cn2nnnc2CN2CCOCC2)CC1,47.5%
15,Cc1ccc(NC(=O)CSc2nnc(-c3cnccn3)n2Cc2ccco2)cc1C,-3.2%
16,C=CCN1CN(S(=O)(=O)c2ccc(OC)cc2)c2nc3ccccc3nc21,4.7%
17,Cc1ccc(S(=O)(=O)N2CCN=C2SCc2c(F)cccc2Cl)cc1,22.6%
18,CSc1ncccc1C(=O)NCc1ccccc1Cl,44.9%
19,O=C1CC(N2CCN(c3ccc(F)cc3)CC2)C(=O)N1c1ccccc1 (configuration not stated),-16.5%
20,Cc1ccc(NC(=O)C2CCCN2S(=O)(=O)c2cccc3cccnc23)c(C)c1 (configuration not stated),70.1% (active)
21,CCc1ccc(NC(=O)CCNS(=O)(=O)c2cccs2)cc1,35.1%

row,SMILES,inhibition
1,O=c1c2ccccc2nnn1CSc1nnnn1-c1ccccc1,8%
2,CCOC(=O)c1c(N)sc(C(C)=O)c1C,33%
3,COc1cccc(NC(=O)c2nn(C34CC5CC(CC(C5)C3)C4)cc2[N+](=O)[O-])c1,6.2%
4,CSc1ccc(S(=O)(=O)N2CCC(C(=O)NCCc3ccccc3)CC2)cc1,13.8%
5,COc1cc2[nH]c(=S)n(Cc3ccc(F)cc3)c(=O)c2cc1OC,-42.1%
6,O=C(NCc1ccc(Cl)cc1)c1cc(=O)nc2sc(-c3ccccc3)nn12,19.7%
7,Cc1c(CCC(=O)N[C@@H](CC(C)C)C(=O)O)c(=O)oc2c(C)c3oc4c(c3cc12)CCCC4,31.6%
8,COc1ccc(CC(=O)N[C@@H](CCSC)c2nc3ccccc3[nH]2)cc1,12.4%
9,O=c1[nH]c(CSc2ncc(-c3ccc(F)cc3)n2Cc2ccco2)nc2ccccc12,67.4% (active)
10,CCn1c(Cc2cccs2)nnc1SCC(=O)c1ccc(C)cc1,67.3% (active)
11,CSCCC(NC(=O)COc1ccccc1)C(=O)OCC(=O)c1cc2ccccc2o1 (configuration not stated),0.2%
12,COc1ccc(-c2noc(CCCC(=O)NC3CCCC3)n2)cc1OC,18.5%
13,CCCCNC(=O)CSc1nc2ccc(NC(=O)CSc3nnc(COc4ccccc4C)n3C)cc2s1,74.2% (active)
14,CC(=O)Nc1cccc(/C(C)=N/NC(=O)c2ccccc2Cl)c1,16.2%
15,c1nnc2c3c4c(sc3ncn12)CCC4,0.9%
16,COc1ccc(-c2nnc(SC(=O)N3c4ccccc4Sc4ccccc43)o2)cc1,81.1% (active)
17,Cc1ccc(NC(=O)N2CCC(O)(c3cccnc3)CC2)cc1,1%
18,S=C(NCCc1ccccc1)Nc1ccccc1,22.6%
19,CCOC(=O)c1c(-n2cnnn2)sc(C)c1C,98.7% (active)
20,CCOC(=O)CNC(=O)CSc1nnc(-c2cccc(OC)c2)n1CC,47.2%
